PubChem BioAssay (NCATS)
Unmarked numbers belong to inactive results. Records with an inconclusive call do not appear. A call without a number means that no potency is given here. Active and inactive are the calls of the source. Calls follow the shape of the dose curve; as a rule, active = well fitted curve in the direction sought with a large enough effect; inconclusive = small, poorly fitted or top-dose-only effect, or another doubt; inactive = no such curve, though single readings can be large; an effect the other way counts as inactive or inconclusive.

What was measured:
[1] = qHTS assay for measurement of the activity of small molecule inhibitors on Zika virus induced Caspase-3 activity in human iPSC derived neural progenitor cells (hNPCs) (AID 1224857); also: nearly all actives have a fitted effect of over 65% in size; also: potency is read from the fitted curve at half-maximal effect
How it was run: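 After overnight (16–20 h) culture at 350 cells/well, hNPCs get compound, then ZIKV 2 FFU/cell one hour later. Six hours on, Caspase-Glo 3/7 is added and luminescence measured.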

[2] = qHTS assay for measurement of the activity of small molecule inhibitors on Zika virus induced Caspase-3 activity in human astrocytoma cells (AID 1224859)
How it was run: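 Inhibition of Zika-induced caspase-3/7 activity: SNB-19 cells, 1 h compound pretreatment, ZIKV 2 FFU/cell for 6 h at 37 C, Caspase-Glo luminescence read-out.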

[3] = NS1 protein of Zika virus - qHTS assay to identify small molecule inhibitors in human HEK 293 cells (AID 1347053); also: series mostly up to about 46 µM; nearly all actives have a fitted effect of over 55% in size
How it was run: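 Compound-treated (1 h pre-infection) HEK 293 cells infected with ZIKV MR766, MOI = 0.5; after 24 h at 37 C, NS1 read by TR-FRET; data normalized to uninfected and infected controls.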

[4] = qHTS of pediatric cancer cell lines to identify multiple opportunities for drug repurposing: Primary screen for SJ-GBM2 cells (AID 1347091); also: potency is read from the fitted curve at half-maximal effect
How it was run: (§1)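 Viability measured as metabolically active cells via CellTiter-Glo luminescence following 48 hours of compound exposure, 11-point dilutions in confirmatory testing. 500-1,000 cells/well plated 5 hours before dosing; controls were DMSO and 2.3 µM bortezomib.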

[5] = qHTS of pediatric cancer cell lines to identify multiple opportunities for drug repurposing: Primary screen for A673 cells (AID 1347092); also: nearly all actives have a fitted effect of over 45% in size; also: potency is read from the fitted curve at half-maximal effect
How it was run: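 Titration-based qHTS on A673 cells: MIPE compounds spanned 11 points (0.78 nM to 46 µM final), NPC compounds 8 points (0.59 nM to 46 µM final). Viability after 48 h was measured by ATP luminescence.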

[6] = qHTS of pediatric cancer cell lines to identify multiple opportunities for drug repurposing: Primary screen for DAOY cells (AID 1347090); also: nearly all actives have a fitted effect of over 55% in size; also: potency is read from the fitted curve at half-maximal effect; as to activity change, negative = cytotoxic: series mostly up to about 46 µM
How it was run: as §1

[7] = qHTS of pediatric cancer cell lines to identify multiple opportunities for drug repurposing: Primary screen for TC32 cells (AID 1347089); also: nearly all actives have a fitted effect of over 60% in size; also: potency is read from the fitted curve at half-maximal effect
How it was run: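 A viability screen of TC32 cells was run over 48 h, with primary MIPE doses spanning 0.78 nM–46 µM and NPC doses 0.59 nM–46 µM. ATP luminescence (CellTiter-Glo) served as the read-out.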

## Nc1cc(C(F)(F)F)ccc1S
[1]
  Potency: 14100 nM (active)
[2]
  outcome: inactive
[3]
  Potency: inactive
[4]
  Potency: inactive
[5]
  Potency: 21100 nM (active)

## O=C(O)CCCC[P+](c1ccccc1)(c1ccccc1)c1ccccc1
[1]
  Potency: inactive
[2]
  outcome: inactive
[3]
  Potency: inactive
[6]
  Potency: inactive
[4]
  Potency: inactive
[5]
  Potency: inactive

## NC(=O)NS(=O)(=O)c1ccc(Cl)cc1
[1]
  Potency: inactive
[2]
  outcome: inactive
[3]
  Potency: inactive
[6]
  Potency: inactive
[4]
  Potency: inactive
[5]
  Potency: inactive

## C[C@@H]1CCC[C@H](C)N1CCCC(O)(c1ccccc1)c1ccccn1 (some centres not stated)
[1]
  Potency: inactive
[2]
  outcome: inactive
[3]
  Potency: inactive
[4]
  Potency: inactive
[5]
  Potency: inactive

## CC(=O)Oc1ccc(C2(c3ccc(OC(C)=O)cc3)Oc3ccccc3NC2=O)cc1
[1]
  Potency: inactive
[2]
  outcome: inactive
[3]
  Potency: inactive
[6]
  Potency: 13300 nM (active)
[5]
  Potency: 13300 nM (active)

## c1ccc(C(O[C@H]2CCCN(CCc3ccc4c(c3)OCO4)C2)c2ccccc2)cc1
[1]
  Potency: inactive
[2]
  outcome: inactive
[3]
  Potency: inactive
[7]
  Potency: inactive
[5]
  Potency: inactive

## CCOC(=O)CN1CCCC1=O
[1]
  Potency: inactive
[2]
  outcome: inactive
[3]
  Potency: inactive
[6]
  Potency: inactive
[4]
  Potency: inactive
[5]
  Potency: inactive

## Nc1nc(=O)n([C@@H]2O[C@H](CO)[C@@H](O)[C@@H]2F)cc1I
[1]
  Potency: inactive
[2]
  outcome: inactive
[3]
  Potency: inactive
[6]
  Potency: inactive

## CCCCC(CC)CNC(=O)CC(C)OC(=O)CCC(=O)O (configuration not stated)
[1]
  Potency: inactive
[2]
  outcome: inactive
[3]
  Potency: inactive
[7]
  Potency: inactive
[4]
  Potency: inactive
[5]
  Potency: inactive

## CCC(CN)=C(c1ccccc1)c1ccccc1
[1]
  Potency: inactive
[2]
  outcome: inactive
[7]
  Potency: inactive
[6]
  Potency: inactive
[4]
  Potency: inactive
[5]
  Potency: inactive

## CC1CCCCN1CCCOC(=O)c1ccc(OC2CCCCC2)cc1 (configuration not stated)
[1]
  Potency: inactive
[2]
  outcome: inactive
[4]
  Potency: inactive

## CCCCCCCCCCCCCCCC[n+]1ccccc1
[1]
  Potency: inactive
[2]
  outcome: inactive
[5]
  Potency: 1680 nM (active)

## CN1Cc2cc(C(=O)N3CCC(C4CCNCC4)CC3)ccc2N[C@@H](CC(=O)O)C1=O
[1]
  Potency: inactive
[2]
  outcome: inactive
[7]
  Potency: inactive
[6]
  Potency: inactive
[4]
  Potency: inactive
[5]
  Potency: inactive

## CC[C@@H]([C@H](C)O)n1ncn(-c2ccc(N3CCN(c4ccc(OC[C@@H]5CO[C@@](Cn6cncn6)(c6ccc(F)cc6F)C5)cc4)CC3)cc2)c1=O
[1]
  Potency: inactive
[2]
  outcome: inactive
[7]
  Potency: inactive
[4]
  Potency: 18800 nM (active)

## CCOC(=O)O[C@]1(C(=O)OCCl)CC[C@H]2[C@@H]3CCC4=CC(=O)C=C[C@]4(C)[C@H]3[C@@H](O)C[C@@]21C
[1]
  Potency: inactive
[2]
  outcome: inactive
[7]
  Potency: inactive
[4]
  Potency: inactive
[5]
  Potency: inactive

## CC(C)NC(=O)c1ccc(C=O)cc1
[1]
  Potency: inactive
[2]
  outcome: inactive
[7]
  Potency: inactive
[6]
  Potency: inactive
[4]
  Potency: inactive

## O=C1CC(c2ccc(Cl)cc2)CC(=O)N1
[1]
  Potency: inactive
[2]
  outcome: inactive
[7]
  Potency: inactive
[6]
  Potency: inactive
[4]
  Potency: inactive

## CC[C@@]1(O)C(=O)OCc2c1cc1n(c2=O)Cc2c-1nc1ccccc1c2/C=N/OC(C)(C)C
[1]
  Potency: inactive
[2]
  outcome: inactive
[6]
  Potency: 106 nM (active)
[5]
  Potency: 33.5 nM (active)

## C[C@@H](C1=C(CCN(C)C)Cc2ccccc21)c1ccccn1
[1]
  Potency: inactive
[2]
  outcome: inactive
[7]
  Potency: inactive
[6]
  Potency: inactive
[4]
  Potency: inactive
[5]
  Potency: inactive

## Cc1ccc(CCn2c3c(c4cc(Cl)ccc42)CN(C)CC3)cn1
[1]
  Potency: inactive
[2]
  outcome: inactive
[7]
  Potency: inactive
[4]
  Potency: inactive

## CCCCCCCCCCCCCCCC[N+](C)(C)Cc1ccccc1
[1]
  Potency: inactive
[2]
  outcome: inactive
[5]
  Potency: 13300 nM (active)

## C[C@H]1C[C@H]2[C@@H]3CCC4=CC(=O)C=C[C@]4(C)[C@H]3C(=O)C[C@]2(C)[C@@]1(O)C(=O)CO
[1]
  Potency: inactive
[2]
  outcome: inactive
[7]
  Potency: inactive
[4]
  Potency: inactive
[5]
  Potency: inactive

## CCC1=C[C@@H]2CN(C1)Cc1c([nH]c3ccccc13)[C@@](C(=O)OC)(c1cc3c(cc1OC)N(C)[C@H]1[C@@](O)(C(=O)OC)[C@H](OC(C)=O)[C@]4(CC)C=CCN5CC[C@]31[C@@H]54)C2
[1]
  Potency: inactive
[2]
  outcome: inactive
[7]
  Potency: 26.4 nM (active)
[6]
  Potency: 53.1 nM (active)
[4]
  Potency: 8.4 nM (active)
[5]
  Potency: 10.6 nM (active)

## N#CSCC(=O)O
[1]
  Potency: inactive
[2]
  outcome: inactive
[7]
  Potency: inactive
[4]
  Potency: inactive
[5]
  Potency: inactive

## CC(C)(C)c1cc(C=O)cc(C(C)(C)C)c1O
[1]
  Potency: inactive
[2]
  outcome: inactive
[7]
  Potency: inactive
[6]
  Potency: inactive
[4]
  Potency: inactive
[5]
  Potency: inactive

## COc1cc2c(cc1OC)CN(C(=O)[C@H](C)N[C@@H](CCc1ccccc1)C(=O)O)[C@H](C(=O)O)C2
[1]
  Potency: inactive
[2]
  outcome: inactive
[7]
  Potency: inactive
[6]
  Potency: inactive
[5]
  Potency: inactive

## CCCCCCCCCCCCCC[N+](C)(C)C
[1]
  Potency: inactive
[2]
  outcome: inactive
[6]
  Potency: 10600 nM (active)
[5]
  Potency: 2110 nM (active)

## CCN(CC)CCOc1ccc(/C(=C(\Cl)c2ccccc2)c2ccccc2)cc1
[1]
  Potency: inactive
[2]
  outcome: inactive
[4]
  Potency: 18800 nM (active)
[5]
  Potency: 21100 nM (active)

## Cc1nc(N)nc(N)c1-c1ccc(Cl)c(Cl)c1
[1]
  Potency: inactive
[2]
  outcome: inactive
[7]
  Potency: 470 nM (active)
[6]
  Potency: 841 nM (active)
[4]
  Potency: 299 nM (active)
[5]
  Potency: 1060 nM (active)

## CC1CN(c2cc3c(cc2F)c(=O)c(C(=O)O)cn3-c2ccc(F)cc2F)CCN1 (configuration not stated)
[1]
  activity change, negative = inhibition: -6.17% [at 4.53 µM]
[2]
  activity change, negative = inhibition: -1.94% [at 4.53 µM]
[7]
  activity change, negative = cytotoxic: -4% [at 4.81 µM]
[6]
  activity change, negative = cytotoxic: 0.682% [at 4.84 µM]
[4]
  activity change, negative = cytotoxic: 78.3% [at 4.84 µM]
[5]
  activity change, negative = cytotoxic: -9.43% [at 4.84 µM]

## CC(C)=CCC/C(C)=C/CC/C(C)=C/C(=O)OCC(=O)[C@@]1(O)CC[C@H]2[C@@H]3CCC4=CC(=O)C=C[C@]4(C)[C@H]3[C@@H](O)C[C@@]21C
[1]
  Potency: inactive
[2]
  outcome: inactive
[7]
  Potency: inactive
[4]
  Potency: 13300 nM (active)
[5]
  Potency: inactive

## Cc1sccc1Br
[1]
  Potency: inactive
[2]
  outcome: inactive
[6]
  Potency: inactive
[4]
  Potency: inactive

## Cc1c(F)cc2c(=O)c(C(=O)O)cn3c2c1CCC3C (configuration not stated)
[1]
  Potency: inactive
[2]
  outcome: inactive
[7]
  Potency: inactive
[6]
  Potency: inactive
[4]
  Potency: inactive
[5]
  Potency: inactive

## O=C(CCC1CCN(Cc2ccccc2)CC1)c1ccc2c(c1)NCCCC2
[1]
  Potency: inactive
[2]
  outcome: inactive
[6]
  Potency: inactive
